{
  "source": "PubChem BioAssay AID1159580",
  "about": "(chemical genetic matrix, 2015)",
  "test": "chemical genetic growth profiling, strain panel (AID 1159580);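 note: tested at 20 µM; growth read once vehicle control cultures reached saturation at 30 °C; 1 = growth at the plate median or of vehicle wells; lower values mean less growth of the strain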",
  "details": "S. cerevisiae deletion strains, growth OD",
  "note": "Values joined by “and” are separate entries in the source; they are usually repeats but may differ in a detail not shown here. Equal entries are not always repeated. Among all 5,500 compounds or so, about 2,000 (36%) were called active. Another 18% or so got no clear call; they are omitted. Cut-off read from the data, not from the text of the source: active = normalized growth mostly below about 0.91 (no sharp cut-off); inconclusive = no clear call, values can overlap the other calls; inactive = mostly above about 0.92. The list shows a part of the results.",
  "data": [
    {"smiles": "C[n+]1c2cc(N)ccc2cc2ccc(N)cc21", "values": [
      {"measurement": "normalized growth", "setting": "locus YAL013W, strain DEP1, stronger effect = lower value", "result": "0.748 (active)"},
      {"measurement": "normalized growth", "setting": "locus YAL021C, strain ccr4, stronger effect = lower value", "result": "0.335 (active)"},
      {"measurement": "normalized growth", "setting": "locus YAL026C, strain drs2, stronger effect = lower value", "result": "0.586 (active)"},
      {"measurement": "normalized growth", "setting": "locus YAL030W, strain snc1, stronger effect = lower value", "result": "0.505 (active)"},
      {"measurement": "normalized growth", "setting": "locus YBL061C, strain skt5, stronger effect = lower value", "result": "0.616 (active)"},
      {"measurement": "normalized growth", "setting": "locus YBR009C, strain hhf1, stronger effect = lower value", "result": "0.356 (active)"},
      {"measurement": "normalized growth", "setting": "locus YBR021W, strain FUR4, stronger effect = lower value", "result": "1.11 (inactive)"},
      {"measurement": "normalized growth", "setting": "locus YBR023C, strain chs3, stronger effect = lower value", "result": "0.666 (active)"},
      {"measurement": "normalized growth", "setting": "locus YBR171W, strain sec66, stronger effect = lower value", "result": "0.934 (inactive)"},
      {"measurement": "normalized growth", "setting": "locus YBR229C, strain ROT2, stronger effect = lower value", "result": "0.888 (active)"},
      {"measurement": "normalized growth", "setting": "locus YBR231C, strain swc5, stronger effect = lower value", "result": "0.359 (active)"},
      {"measurement": "normalized growth", "setting": "locus YBR279W, strain paf1, stronger effect = lower value", "result": "0.701 (active)"},
      {"measurement": "normalized growth", "setting": "locus YCL011C, strain gbp2, stronger effect = lower value", "result": "0.438 (active)"},
      {"measurement": "normalized growth", "setting": "locus YCL016C, strain dcc1, stronger effect = lower value", "result": "0.331 (active)"},
      {"measurement": "normalized growth", "setting": "locus YCL029C, strain bik1, stronger effect = lower value", "result": "0.67 (active)"},
      {"measurement": "normalized growth", "setting": "locus YCL069W, strain vba3, stronger effect = lower value", "result": "0.588 (active)"},
      {"measurement": "normalized growth", "setting": "locus YCR088W, strain abp1, stronger effect = lower value", "result": "0.55 (active)"},
      {"measurement": "normalized growth", "setting": "locus YDL005C, strain med2, stronger effect = lower value", "result": "0.572 (active)"},
      {"measurement": "normalized growth", "setting": "locus YDL035C, strain GPR1, stronger effect = lower value", "result": "0.72 (active)"},
      {"measurement": "normalized growth", "setting": "locus YDL040C, strain nat1, stronger effect = lower value", "result": "0.718 (active)"},
      {"measurement": "normalized growth", "setting": "locus YDL074C, strain BRE1, stronger effect = lower value", "result": "0.575 (active)"},
      {"measurement": "normalized growth", "setting": "locus YDL101C, strain DUN1, stronger effect = lower value", "result": "0.761 (active)"},
      {"measurement": "normalized growth", "setting": "locus YDL134C, strain PPH21, stronger effect = lower value", "result": "0.726 (active)"},
      {"measurement": "normalized growth", "setting": "locus YDL185W, strain tfp1, stronger effect = lower value", "result": "0.938 (inactive)"},
      {"measurement": "normalized growth", "setting": "locus YDL192W, strain arf1, stronger effect = lower value", "result": "0.844 (active)"},
      {"measurement": "normalized growth", "setting": "locus YDR001C, strain nth1, stronger effect = lower value", "result": "0.74 (active)"},
      {"measurement": "normalized growth", "setting": "locus YDR069C, strain doa4, stronger effect = lower value", "result": "0.591 (active)"},
      {"measurement": "normalized growth", "setting": "locus YDR101C, strain arx1, stronger effect = lower value", "result": "0.81 (active)"},
      {"measurement": "normalized growth", "setting": "locus YDR137W, strain rgp1, stronger effect = lower value", "result": "0.616 (active)"},
      {"measurement": "normalized growth", "setting": "locus YDR150W, strain NUM1, stronger effect = lower value", "result": "0.831 (active)"},
      {"measurement": "normalized growth", "setting": "locus YDR159W, strain sac3, stronger effect = lower value", "result": "0.77 (active)"},
      {"measurement": "normalized growth", "setting": "locus YDR162C, strain NBP2, stronger effect = lower value", "result": "0.723 (active)"},
      {"measurement": "normalized growth", "setting": "locus YDR195W, strain ref2", "result": "1.22 [resistant] (active)"},
      {"measurement": "normalized growth", "setting": "locus YDR297W, strain sur2, stronger effect = lower value", "result": "0.652 (active)"},
      {"measurement": "normalized growth", "setting": "locus YDR318W, strain mcm21, stronger effect = lower value", "result": "0.834 (active)"},
      {"measurement": "normalized growth", "setting": "locus YDR334W, strain swr1, stronger effect = lower value", "result": "0.412 (active)"},
      {"measurement": "normalized growth", "setting": "locus YDR335W, strain msn5, stronger effect = lower value", "result": "0.499 (active)"},
      {"measurement": "normalized growth", "setting": "locus YDR388W, stronger effect = lower value", "result": "0.722 (active)"},
      {"measurement": "normalized growth", "setting": "locus YDR392W, strain spt3, stronger effect = lower value", "result": "0.352 (active)"},
      {"measurement": "normalized growth", "setting": "locus YDR502C, strain sam2, stronger effect = lower value", "result": "0.793 (active)"},
      {"measurement": "normalized growth", "setting": "locus YEL003W, strain gim4, stronger effect = lower value", "result": "0.491 (active)"},
      {"measurement": "normalized growth", "setting": "locus YEL037C, strain rad23, stronger effect = lower value", "result": "0.437 (active)"},
      {"measurement": "normalized growth", "setting": "locus YEL061C, strain CIN8 (second series), stronger effect = lower value", "result": "0.652 (active)"},
      {"measurement": "normalized growth", "setting": "locus YEL061C, strain CIN8, stronger effect = lower value", "result": "0.851 (active)"},
      {"measurement": "normalized growth", "setting": "locus YER015W, strain faa2, stronger effect = lower value", "result": "0.498 (active)"},
      {"measurement": "normalized growth", "setting": "locus YER016W, strain bim1, stronger effect = lower value", "result": "0.479 (active)"},
      {"measurement": "normalized growth", "setting": "locus YER110C, stronger effect = lower value", "result": "0.961 (inactive)"},
      {"measurement": "normalized growth", "setting": "locus YER111C, strain swi4, stronger effect = lower value", "result": "0.633 (active)"},
      {"measurement": "normalized growth", "setting": "locus YER155C, strain BEM2 (second series), stronger effect = lower value", "result": "0.272 (active)"},
      {"measurement": "normalized growth", "setting": "locus YER155C, strain BEM2, stronger effect = lower value", "result": "0.935 (inactive)"},
      {"measurement": "normalized growth", "setting": "locus YER167W, strain BCK2, stronger effect = lower value", "result": "0.754 (active)"},
      {"measurement": "normalized growth", "setting": "locus YFR010W, strain ubp6, stronger effect = lower value", "result": "0.536 (active)"},
      {"measurement": "normalized growth", "setting": "locus YGL078C, strain dbp3, stronger effect = lower value", "result": "0.937 (inactive)"},
      {"measurement": "normalized growth", "setting": "locus YGL086W, strain mad1, stronger effect = lower value", "result": "0.778 (active)"},
      {"measurement": "normalized growth", "setting": "locus YGL167C, strain pmr1, stronger effect = lower value", "result": "0.938 (inactive)"},
      {"measurement": "normalized growth", "setting": "locus YGL173C, strain kem1, stronger effect = lower value", "result": "0.481 (active)"},
      {"measurement": "normalized growth", "setting": "locus YGL227W, strain vid30, stronger effect = lower value", "result": "0.671 (active)"},
      {"measurement": "normalized growth", "setting": "locus YGL240W, strain doc1, stronger effect = lower value", "result": "0.63 (active)"},
      {"measurement": "normalized growth", "setting": "locus YGL248W, strain PDE1, stronger effect = lower value", "result": "0.758 (active)"},
      {"measurement": "normalized growth", "setting": "locus YGL253W, strain hxk2, stronger effect = lower value", "result": "0.425 (active)"},
      {"measurement": "normalized growth", "setting": "locus YGR078C, strain PAC10, stronger effect = lower value", "result": "0.722 (active)"},
      {"measurement": "normalized growth", "setting": "locus YGR135W, strain pre9, stronger effect = lower value", "result": "0.777 (active)"},
      {"measurement": "normalized growth", "setting": "locus YGR229C, strain SMI1, stronger effect = lower value", "result": "0.704 (active)"},
      {"measurement": "normalized growth", "setting": "locus YGR252W, strain gcn5, stronger effect = lower value", "result": "0.531 (active)"},
      {"measurement": "normalized growth", "setting": "locus YHR013C, strain ard1, stronger effect = lower value", "result": "0.397 (active)"},
      {"measurement": "normalized growth", "setting": "locus YHR027C, strain rpn1, stronger effect = lower value", "result": "0.546 (active)"},
      {"measurement": "normalized growth", "setting": "locus YHR030C, strain SLT2, stronger effect = lower value", "result": "0.724 (active) and 0.882 (inactive)"},
      {"measurement": "normalized growth", "setting": "locus YHR079C, strain IRE1 (second series), stronger effect = lower value", "result": "0.779 (active)"},
      {"measurement": "normalized growth", "setting": "locus YHR079C, strain IRE1, stronger effect = lower value", "result": "0.841 (active)"},
      {"measurement": "normalized growth", "setting": "locus YHR094C, strain hxt1, stronger effect = lower value", "result": "0.939 (inactive)"},
      {"measurement": "normalized growth", "setting": "locus YHR129C, strain ARP1, stronger effect = lower value", "result": "0.897 (active)"},
      {"measurement": "normalized growth", "setting": "locus YHR142W, strain chs7, stronger effect = lower value", "result": "0.44 (active)"},
      {"measurement": "normalized growth", "setting": "locus YHR200W, strain rpn10, stronger effect = lower value", "result": "0.682 (active)"},
      {"measurement": "normalized growth", "setting": "locus YIL066C, strain RNR3, stronger effect = lower value", "result": "0.792 (active)"},
      {"measurement": "normalized growth", "setting": "locus YIL073C, strain SPO22, stronger effect = lower value", "result": "0.534 (active)"},
      {"measurement": "normalized growth", "setting": "locus YIL125W, strain kgd1, stronger effect = lower value", "result": "0.945 (inactive)"},
      {"measurement": "normalized growth", "setting": "locus YIR030C, strain dcg1, stronger effect = lower value", "result": "0.859 (active)"},
      {"measurement": "normalized growth", "setting": "locus YJL092W, strain hpr5, stronger effect = lower value", "result": "0.253 (active)"},
      {"measurement": "normalized growth", "setting": "locus YJL095W, strain BCK1 (second series), stronger effect = lower value", "result": "0.487 (active)"},
      {"measurement": "normalized growth", "setting": "locus YJL095W, strain BCK1, stronger effect = lower value", "result": "0.486 (active) and 0.879 (active)"},
      {"measurement": "normalized growth", "setting": "locus YJL115W, strain asf1, stronger effect = lower value", "result": "0.369 (active)"},
      {"measurement": "normalized growth", "setting": "locus YJL129C, strain trk1, stronger effect = lower value", "result": "0.773 (active)"},
      {"measurement": "normalized growth", "setting": "locus YJL134W, strain LCB3, stronger effect = lower value", "result": "0.912 (active)"},
      {"measurement": "normalized growth", "setting": "locus YJL154C, strain vps35, stronger effect = lower value", "result": "0.808 (active)"},
      {"measurement": "normalized growth", "setting": "locus YJL164C, strain tpk1, stronger effect = lower value", "result": "0.417 (active)"},
      {"measurement": "normalized growth", "setting": "locus YJL166W, strain qcr8, stronger effect = lower value", "result": "0.392 (active)"},
      {"measurement": "normalized growth", "setting": "locus YJL168C, strain set2, stronger effect = lower value", "result": "0.91 (active)"},
      {"measurement": "normalized growth", "setting": "locus YJL187C, strain SWE1 (second series), stronger effect = lower value", "result": "0.708 (active)"},
      {"measurement": "normalized growth", "setting": "locus YJR043C, strain POL32, stronger effect = lower value", "result": "0.703 (active)"},
      {"measurement": "normalized growth", "setting": "locus YJR066W, strain TOR1, stronger effect = lower value", "result": "0.849 (inactive)"},
      {"measurement": "normalized growth", "setting": "locus YJR075W, strain HOC1, stronger effect = lower value", "result": "0.566 (active)"}
    ]}
  ]
}
